Assay results published in PubChem BioAssay (NCI).
Compounds without any hit were thinned out: in the full panel of roughly 83,000, 20% have a hit.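 96-well plates, one dose, 48 hours. Percent growth reported; active if below 10.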 A number with no mark means an inactive call. Calls of active or inactive are those of the source.

Assays:
Test in all cases: NCI-60 one-dose screen, 48 h (100 = growth as untreated, 0 = no growth, -100 = all killed)
Details in all cases: 10 µM unless noted
SR leukemia = tested on: SR leukemia
RPMI-8226 leukemia = tested on: RPMI-8226 leukemia
OVCAR-8 ovarian = tested on: OVCAR-8 ovarian
OVCAR-5 ovarian = tested on: OVCAR-5 ovarian
OVCAR-4 ovarian = tested on: OVCAR-4 ovarian
SK-OV-3 ovarian = tested on: SK-OV-3 ovarian
IGROV1 ovarian = tested on: IGROV1 ovarian
OVCAR-3 ovarian = tested on: OVCAR-3 ovarian
HS 578T breast = tested on: HS 578T breast
NCI/ADR-RES ovarian = tested on: NCI/ADR-RES ovarian
T-47D breast = tested on: T-47D breast
BT-549 breast = tested on: BT-549 breast
MDA-MB-435 melanoma = tested on: MDA-MB-435 melanoma
SW-620 colon = tested on: SW-620 colon
MCF7 breast = tested on: MCF7 breast
HCT-116 colon = tested on: HCT-116 colon
HCC-2998 colon = tested on: HCC-2998 colon
KM12 colon = tested on: KM12 colon

Row | SMILES | growth (SR leukemia) | growth (RPMI-8226 leukemia) | growth (OVCAR-8 ovarian) | growth (OVCAR-5 ovarian) | growth (OVCAR-4 ovarian) | growth (SK-OV-3 ovarian) | growth (IGROV1 ovarian) | growth (OVCAR-3 ovarian) | growth (HS 578T breast) | growth (NCI/ADR-RES ovarian) | growth (T-47D breast) | growth (BT-549 breast) | growth (MDA-MB-435 melanoma) | growth (SW-620 colon) | growth (MCF7 breast) | growth (HCT-116 colon) | growth (HCC-2998 colon) | growth (KM12 colon)
1 | Nc1nc2ccccc2c2c(=O)c3cccc(Cl)c3sc12 | 89% | 96.1% | 94% | 75% | 81.1% | 86.5% | 73.8% | 115% | 101% | 93.1% | 38.7% | 99.2% | 96.9% | 89% | 12.2% | 64.8% | 63% | 89.8%
2 | O=C(Nc1cccc(Cl)c1)Nc1cccc(Cn2c(=O)[nH]c3ccc(Oc4ncccn4)cc3c2=O)c1 | 21.4% | 25.3% | 37.4% | 81.7% | 13.3% | 70.7% | 62% | 33.5% | 51.8% | 95.5% | 16.3% | 48% | 42.6% | 72.3% | 35.8% | 22.9% | 69.7% | 29.5%
3 | O=C1/C(=C/c2ccccc2O)CC/C1=C\c1ccccc1O | 8.12% (active) | -6.74% (active) | 68.9% | 126% | 63.4% | 102% | 32.1% | 30.9% | 70.7% | 72.7% | 47.3% | 2% (active) | 26.4% | 55.1% | 24.3% | 16.7% | 104% | 75.7%
4 | Cc1ccc2c(n1)C(=O)C(Br)=C(C1CCCC1)C2=O | 31.1% | 55.9% | 96% | 106% | 112% | 88.7% | 96% | 82.9% | 93.1% | 97.1% | 90% | 95.5% | 108% | 85.8% | 89.8% | 73.7% | 115% | 99.6%
5 | C=CC[Se]C(=O)Cc1c(C)n(C(=O)c2ccc(Cl)cc2)c2ccc(OC)cc12 | 2.02% (active) | -25.8% (active) | -38.1% (active) | -44.7% (active) | -50.7% (active) | -83% (active) | 2.4% (active) | -40.6% (active) | -12.7% (active) | -7.75% (active) | -24.3% (active) | 0.594% (active) | 8.15% (active) | 5.69% (active) | -4.29% (active) | 5.41% (active) | 4.27% (active) | -27.9% (active)
6 | O=S(=O)(NCCCNc1nccc(-c2c(-c3ccc(F)c(O)c3)nc3sccn23)n1)c1ccccc1 | 33.9% | 40.3% | 54.2% | 113% | 75.6% | 78% | 65% | 66% | 72.8% | 100% | 64.8% | 91.1% | 29.3% | 56.2% | 58.5% | 30.6% | 78.2% | 64.6%
7 | O=c1c2cnn(-c3ccccc3)c2n2c(CN3CCOCC3)nnc2n1-c1ccccc1 | 104% | 102% | 100% | 114% | 104% | 88.2% | 109% | 105% | 107% | 98.8% | 81.9% | 75.2% | 112% | 110% | 99.3% | 78.8% | 104% | 101%
8 | CCCC/C(CC)=N\NS(=O)(=O)c1ccc([N+](=O)[O-])cc1 | 97.5% | 101% | 100% | 94.6% | 100% | 95.9% | 105% | 107% | 103% | 104% | 95.3% | 114% | 107% | 106% | 102% | 99.6% | 107% | 98.6%
9 | O=C(Nc1cccc(-c2ccc(Cl)c(C(F)(F)F)c2)c1)C1CCN(Cc2cccc3cccnc23)CC1 | -25.7% (active) | -27.3% (active) | -38.3% (active) | 70.2% | 17.4% | 55.4% | -56.2% (active) | -66.4% (active) | 5.48% (active) | 0.0048% (active) | -55.8% (active) | 63.5% | -83.7% (active) | -83% (active) | -89.9% (active) | -75% (active) | -83.5% (active) | -27.4% (active)
10 | COC12C=C/C(=C(/C(=O)OCc3ccncn3)C(=O)CCCCCCCCC3(OC)C=C/C(=C(/C(=O)OCc4ccncn4)C(=O)CCCCCCCC1)O3)O2 | -15.6% (active) | -22.3% (active) | 17.2% | -2.72% (active) | 12.2% | 52.8% | -27.1% (active) | -52.4% (active) | 38% | 7.59% (active) | 25.3% | -27.1% (active) | -34.4% (active) | 12.9% | 5.92% (active) | -50.9% (active) | -85.1% (active) | -75.9% (active)
11 | C=C(C)[C@@H]1CC[C@]2(C(=O)N3CCOCC3)CC[C@]3(C)[C@H](CC[C@@H]4[C@@]5(C)C/C(=C/c6ccncc6)C(=O)C(C)(C)[C@@H]5CC[C@]43C)[C@@H]12 | 34.7% | 4.12% (active) | 55.6% | 93.3% | 49.4% | 73.9% | 71.1% | 52.4% | 74.5% | 72.3% | 26.5% | 73.4% | 62.3% | 50.3% | 28.9% | 32.4% | 58.7% | 52.2%
12 | c1ccc(-c2oc(-c3ccccc3)c(CN3CCCCC3)c2CN2CCCCC2)cc1 | -2.07% (active) | -6.38% (active) | 33% | 50.3% | 11.9% | 52.3% | 44.7% | 23.4% | 34.3% | 39.8% | 8.84% (active) | 43.3% | 31.7% | 39.6% | 11.7% | 20.9% | -22.9% (active) | 22%
13 | COc1ccc(-c2cc(-c3cccnc3)nc3sc4c(=O)[nH]c(-c5ccc(Cl)cc5)nc4c23)cc1OC | 87.5% | 88.8% | 92.2% | 98.2% | 87.9% | 95.2% | 90.3% | 102% | 92% | 98% | 66.8% | 91.1% | 99.8% | 92.2% | 73.5% | 80.7% | 105% | 99%
14 | Fc1cccc(Oc2ccc(Nc3ncnc4ccc(OCCCN5CCOCC5)cc34)cc2Cl)c1 | 20.9% | 38.5% | 62% | 78.1% | 53.5% | 7.14% (active) | 12.1% | 45.4% | 74.5% | 55.1% | 36% | 79% | 54.3% | 61.1% | 50.4% | 69.4% | 57% | 45.9%
15 | Cc1cccc(/C=C2\CN(C(=O)OC(C)(C)C)C/C(=C\c3cccc(C)c3)C2=O)c1 | 6.54% (active) | -7.31% (active) | 85.4% | 109% | 89.2% | 93.3% | 90.4% | 97.5% | 96.7% | 88% | 87.8% | 105% | 93.1% | 7.71% (active) | 23.2% | 11.2% | 103% | 74.1%
16 | O=C(NCCCl)Nc1ncccc1OCc1ccccc1 | 78% | 99.4% | 104% | 90.9% | 96.8% | 114% | 95.8% | 107% | 110% | 106% | 97.9% | 105% | 97.1% | 99% | 96.3% | 101% | 102% | 108%
17 | CCCCCCCCCCCCCCCCCCOc1ccccc1CC(=O)OCC[N+](C)(C)C | 11.1% | 40.9% | 5.15% (active) | 31.8% | 20% | 56.2% | -61.4% (active) | 16.5% | 17.1% | 91.3% | 28.8% | 46.5% | 31.5% | 23.9% | 34% | 30.6% | 27.9% | -27.4% (active)
18 | O=c1c2cccc3c(N4CCCC4)ccc(c32)c2nc3ccccc3n12 | 20.2% | 75.7% | 66% | 106% | 78.8% | 79.1% | 57.1% | 98.2% | 67.2% | 83% | 72.2% | 71.2% | 103% | 59.5% | 50.1% | 54.7% | 70.3% | 87.9%
